The supplement of paper PMC11732987, “Enantioselective OTUD7B fragment discovery through chemoproteomics screening and high-throughput optimisation” (Communications Chemistry, 2025)

Legend:
Experiment in all cases: log2 ratio of Biotin-Ahx-Ub-VS probe labelling (fragment/DMSO); higher = less target engagement (more negative = stronger competition), active = hit call of the paper (q ≤ 0.05, log2 ratio ≤ -1)
Conditions in all cases: compound concentration: 200 uM; treatment time: 3 h
USP34 = USP34 (UniProt Q70CQ2)
Outline: (§1)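 Labelling with Biotin-Ahx-Ub-VS (0.5 µM final, 1 h) followed a 3 h triplicate treatment of HEK293T lysate (495 µg per sample, Tris/CHAPS/IGEPAL buffer with protease inhibitors) with fragment at 200 µM or vehicle. Labelled DUBs were NeutrAvidin-enriched, digested with LysC and trypsin, and run by diaPASEF LC-MS/MS. The values, average log2 fragment/vehicle ratios by unpaired t-test, come from global-median-normalised Spectronaut label-free quantities. Proteins with ≥2 unique peptides were used.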

USP36 = biological target: T1, USP36 (UniProt Q9P275)
T1 sequence (whole entry): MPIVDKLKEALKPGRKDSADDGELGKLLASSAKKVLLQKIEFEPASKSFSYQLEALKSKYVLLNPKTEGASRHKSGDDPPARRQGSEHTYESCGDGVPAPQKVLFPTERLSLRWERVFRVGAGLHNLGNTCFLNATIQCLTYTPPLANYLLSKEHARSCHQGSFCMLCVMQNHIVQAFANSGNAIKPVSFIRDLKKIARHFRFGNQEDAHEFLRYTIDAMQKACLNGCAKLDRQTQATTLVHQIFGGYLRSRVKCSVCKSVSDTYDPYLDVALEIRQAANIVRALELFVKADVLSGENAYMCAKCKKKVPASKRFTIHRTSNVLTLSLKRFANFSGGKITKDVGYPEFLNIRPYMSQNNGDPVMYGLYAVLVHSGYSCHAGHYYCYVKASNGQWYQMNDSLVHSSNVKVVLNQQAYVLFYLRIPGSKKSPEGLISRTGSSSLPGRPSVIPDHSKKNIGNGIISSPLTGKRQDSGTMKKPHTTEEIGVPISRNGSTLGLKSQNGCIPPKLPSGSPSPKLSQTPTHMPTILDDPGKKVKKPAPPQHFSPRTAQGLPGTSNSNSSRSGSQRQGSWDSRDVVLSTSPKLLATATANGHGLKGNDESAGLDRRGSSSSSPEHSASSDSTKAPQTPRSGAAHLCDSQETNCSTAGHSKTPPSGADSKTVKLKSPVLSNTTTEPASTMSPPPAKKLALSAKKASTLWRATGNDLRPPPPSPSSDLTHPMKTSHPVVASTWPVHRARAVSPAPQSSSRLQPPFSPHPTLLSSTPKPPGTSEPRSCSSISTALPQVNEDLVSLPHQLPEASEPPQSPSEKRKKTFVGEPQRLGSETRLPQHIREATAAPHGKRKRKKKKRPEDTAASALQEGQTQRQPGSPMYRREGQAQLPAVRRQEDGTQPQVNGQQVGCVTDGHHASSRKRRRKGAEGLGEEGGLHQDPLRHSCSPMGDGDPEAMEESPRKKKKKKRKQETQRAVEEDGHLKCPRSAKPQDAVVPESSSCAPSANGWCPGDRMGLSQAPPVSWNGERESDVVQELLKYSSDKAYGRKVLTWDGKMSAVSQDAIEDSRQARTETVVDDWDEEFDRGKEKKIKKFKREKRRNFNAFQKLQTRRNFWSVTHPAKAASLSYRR
Outline: as §1

USP38 = biological target: T2, USP38 (UniProt Q8NB14)
T2 sequence (whole entry): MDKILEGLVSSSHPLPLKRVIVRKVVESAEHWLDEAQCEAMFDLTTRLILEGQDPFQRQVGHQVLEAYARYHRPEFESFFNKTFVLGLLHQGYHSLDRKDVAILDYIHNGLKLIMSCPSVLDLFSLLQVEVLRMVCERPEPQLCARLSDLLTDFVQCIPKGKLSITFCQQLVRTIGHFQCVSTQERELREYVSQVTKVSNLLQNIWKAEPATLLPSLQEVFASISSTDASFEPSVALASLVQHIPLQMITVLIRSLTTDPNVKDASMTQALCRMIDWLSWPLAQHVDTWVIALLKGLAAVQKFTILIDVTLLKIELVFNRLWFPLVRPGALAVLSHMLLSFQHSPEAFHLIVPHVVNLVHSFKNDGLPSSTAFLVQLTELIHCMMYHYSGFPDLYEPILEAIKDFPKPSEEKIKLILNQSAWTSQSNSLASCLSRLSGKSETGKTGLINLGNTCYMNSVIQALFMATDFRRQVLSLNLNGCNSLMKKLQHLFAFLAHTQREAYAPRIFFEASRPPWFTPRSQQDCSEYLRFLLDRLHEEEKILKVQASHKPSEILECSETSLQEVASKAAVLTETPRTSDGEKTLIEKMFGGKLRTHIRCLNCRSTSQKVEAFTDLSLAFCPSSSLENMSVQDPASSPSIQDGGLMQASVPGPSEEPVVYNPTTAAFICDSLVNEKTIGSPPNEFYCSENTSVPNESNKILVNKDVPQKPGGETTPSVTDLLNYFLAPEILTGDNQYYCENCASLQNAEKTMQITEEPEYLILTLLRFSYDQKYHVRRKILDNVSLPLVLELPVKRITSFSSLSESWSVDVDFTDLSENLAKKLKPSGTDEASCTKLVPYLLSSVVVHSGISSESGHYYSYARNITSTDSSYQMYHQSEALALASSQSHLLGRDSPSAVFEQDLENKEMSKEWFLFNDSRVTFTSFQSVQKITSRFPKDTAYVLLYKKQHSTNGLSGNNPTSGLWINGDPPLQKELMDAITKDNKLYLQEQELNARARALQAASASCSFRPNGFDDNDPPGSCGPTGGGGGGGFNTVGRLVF
Outline: as §1

USP39 = biological target: T3, USP39 (UniProt Q53GS9)
T3 sequence (whole entry): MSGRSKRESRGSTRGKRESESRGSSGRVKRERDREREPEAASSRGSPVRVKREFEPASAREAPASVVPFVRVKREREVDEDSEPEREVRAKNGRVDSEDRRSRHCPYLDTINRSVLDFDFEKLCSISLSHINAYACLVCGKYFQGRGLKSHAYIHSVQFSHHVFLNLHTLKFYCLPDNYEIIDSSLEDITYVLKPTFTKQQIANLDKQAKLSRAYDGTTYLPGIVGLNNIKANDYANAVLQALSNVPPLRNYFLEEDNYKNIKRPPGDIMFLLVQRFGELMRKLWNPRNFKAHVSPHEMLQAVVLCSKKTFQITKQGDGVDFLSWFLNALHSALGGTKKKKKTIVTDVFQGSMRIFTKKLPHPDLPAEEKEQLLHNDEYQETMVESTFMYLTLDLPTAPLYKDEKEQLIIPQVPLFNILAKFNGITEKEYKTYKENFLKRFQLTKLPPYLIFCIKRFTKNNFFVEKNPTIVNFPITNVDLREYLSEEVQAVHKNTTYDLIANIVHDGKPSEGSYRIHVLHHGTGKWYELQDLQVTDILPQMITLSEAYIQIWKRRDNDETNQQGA
Outline: as §1

USP4 = biological target: T4, USP4 (UniProt Q13107)
T4 sequence (whole entry): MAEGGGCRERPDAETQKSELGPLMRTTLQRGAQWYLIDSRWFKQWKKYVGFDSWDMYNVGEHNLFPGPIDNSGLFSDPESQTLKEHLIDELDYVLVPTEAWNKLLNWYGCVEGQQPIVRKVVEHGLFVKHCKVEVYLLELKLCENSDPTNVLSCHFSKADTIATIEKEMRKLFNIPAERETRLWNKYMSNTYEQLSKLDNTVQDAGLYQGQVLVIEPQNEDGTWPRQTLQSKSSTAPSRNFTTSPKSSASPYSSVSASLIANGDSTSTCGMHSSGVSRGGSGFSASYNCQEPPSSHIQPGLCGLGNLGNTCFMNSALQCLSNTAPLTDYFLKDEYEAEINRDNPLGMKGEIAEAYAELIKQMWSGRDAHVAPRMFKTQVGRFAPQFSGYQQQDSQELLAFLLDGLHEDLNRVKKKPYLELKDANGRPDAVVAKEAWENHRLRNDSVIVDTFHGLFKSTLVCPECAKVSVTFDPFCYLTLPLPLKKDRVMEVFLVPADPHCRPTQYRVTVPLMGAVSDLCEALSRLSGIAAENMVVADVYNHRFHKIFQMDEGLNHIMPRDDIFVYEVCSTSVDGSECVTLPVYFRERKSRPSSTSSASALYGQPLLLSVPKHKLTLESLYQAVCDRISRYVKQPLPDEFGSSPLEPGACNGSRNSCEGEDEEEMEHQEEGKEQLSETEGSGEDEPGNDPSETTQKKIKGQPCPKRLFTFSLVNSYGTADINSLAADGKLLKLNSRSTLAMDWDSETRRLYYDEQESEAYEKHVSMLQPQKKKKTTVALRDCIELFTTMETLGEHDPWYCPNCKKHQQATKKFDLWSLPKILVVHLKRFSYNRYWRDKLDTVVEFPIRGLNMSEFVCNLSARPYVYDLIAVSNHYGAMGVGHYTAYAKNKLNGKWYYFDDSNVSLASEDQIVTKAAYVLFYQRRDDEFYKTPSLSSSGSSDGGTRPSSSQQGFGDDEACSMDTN
Outline: as §1

Measured: log2 ratio of Biotin-Ahx-Ub-VS probe labelling

Sequence of USP34 (Q70CQ2 whole entry, the tested form may be a part): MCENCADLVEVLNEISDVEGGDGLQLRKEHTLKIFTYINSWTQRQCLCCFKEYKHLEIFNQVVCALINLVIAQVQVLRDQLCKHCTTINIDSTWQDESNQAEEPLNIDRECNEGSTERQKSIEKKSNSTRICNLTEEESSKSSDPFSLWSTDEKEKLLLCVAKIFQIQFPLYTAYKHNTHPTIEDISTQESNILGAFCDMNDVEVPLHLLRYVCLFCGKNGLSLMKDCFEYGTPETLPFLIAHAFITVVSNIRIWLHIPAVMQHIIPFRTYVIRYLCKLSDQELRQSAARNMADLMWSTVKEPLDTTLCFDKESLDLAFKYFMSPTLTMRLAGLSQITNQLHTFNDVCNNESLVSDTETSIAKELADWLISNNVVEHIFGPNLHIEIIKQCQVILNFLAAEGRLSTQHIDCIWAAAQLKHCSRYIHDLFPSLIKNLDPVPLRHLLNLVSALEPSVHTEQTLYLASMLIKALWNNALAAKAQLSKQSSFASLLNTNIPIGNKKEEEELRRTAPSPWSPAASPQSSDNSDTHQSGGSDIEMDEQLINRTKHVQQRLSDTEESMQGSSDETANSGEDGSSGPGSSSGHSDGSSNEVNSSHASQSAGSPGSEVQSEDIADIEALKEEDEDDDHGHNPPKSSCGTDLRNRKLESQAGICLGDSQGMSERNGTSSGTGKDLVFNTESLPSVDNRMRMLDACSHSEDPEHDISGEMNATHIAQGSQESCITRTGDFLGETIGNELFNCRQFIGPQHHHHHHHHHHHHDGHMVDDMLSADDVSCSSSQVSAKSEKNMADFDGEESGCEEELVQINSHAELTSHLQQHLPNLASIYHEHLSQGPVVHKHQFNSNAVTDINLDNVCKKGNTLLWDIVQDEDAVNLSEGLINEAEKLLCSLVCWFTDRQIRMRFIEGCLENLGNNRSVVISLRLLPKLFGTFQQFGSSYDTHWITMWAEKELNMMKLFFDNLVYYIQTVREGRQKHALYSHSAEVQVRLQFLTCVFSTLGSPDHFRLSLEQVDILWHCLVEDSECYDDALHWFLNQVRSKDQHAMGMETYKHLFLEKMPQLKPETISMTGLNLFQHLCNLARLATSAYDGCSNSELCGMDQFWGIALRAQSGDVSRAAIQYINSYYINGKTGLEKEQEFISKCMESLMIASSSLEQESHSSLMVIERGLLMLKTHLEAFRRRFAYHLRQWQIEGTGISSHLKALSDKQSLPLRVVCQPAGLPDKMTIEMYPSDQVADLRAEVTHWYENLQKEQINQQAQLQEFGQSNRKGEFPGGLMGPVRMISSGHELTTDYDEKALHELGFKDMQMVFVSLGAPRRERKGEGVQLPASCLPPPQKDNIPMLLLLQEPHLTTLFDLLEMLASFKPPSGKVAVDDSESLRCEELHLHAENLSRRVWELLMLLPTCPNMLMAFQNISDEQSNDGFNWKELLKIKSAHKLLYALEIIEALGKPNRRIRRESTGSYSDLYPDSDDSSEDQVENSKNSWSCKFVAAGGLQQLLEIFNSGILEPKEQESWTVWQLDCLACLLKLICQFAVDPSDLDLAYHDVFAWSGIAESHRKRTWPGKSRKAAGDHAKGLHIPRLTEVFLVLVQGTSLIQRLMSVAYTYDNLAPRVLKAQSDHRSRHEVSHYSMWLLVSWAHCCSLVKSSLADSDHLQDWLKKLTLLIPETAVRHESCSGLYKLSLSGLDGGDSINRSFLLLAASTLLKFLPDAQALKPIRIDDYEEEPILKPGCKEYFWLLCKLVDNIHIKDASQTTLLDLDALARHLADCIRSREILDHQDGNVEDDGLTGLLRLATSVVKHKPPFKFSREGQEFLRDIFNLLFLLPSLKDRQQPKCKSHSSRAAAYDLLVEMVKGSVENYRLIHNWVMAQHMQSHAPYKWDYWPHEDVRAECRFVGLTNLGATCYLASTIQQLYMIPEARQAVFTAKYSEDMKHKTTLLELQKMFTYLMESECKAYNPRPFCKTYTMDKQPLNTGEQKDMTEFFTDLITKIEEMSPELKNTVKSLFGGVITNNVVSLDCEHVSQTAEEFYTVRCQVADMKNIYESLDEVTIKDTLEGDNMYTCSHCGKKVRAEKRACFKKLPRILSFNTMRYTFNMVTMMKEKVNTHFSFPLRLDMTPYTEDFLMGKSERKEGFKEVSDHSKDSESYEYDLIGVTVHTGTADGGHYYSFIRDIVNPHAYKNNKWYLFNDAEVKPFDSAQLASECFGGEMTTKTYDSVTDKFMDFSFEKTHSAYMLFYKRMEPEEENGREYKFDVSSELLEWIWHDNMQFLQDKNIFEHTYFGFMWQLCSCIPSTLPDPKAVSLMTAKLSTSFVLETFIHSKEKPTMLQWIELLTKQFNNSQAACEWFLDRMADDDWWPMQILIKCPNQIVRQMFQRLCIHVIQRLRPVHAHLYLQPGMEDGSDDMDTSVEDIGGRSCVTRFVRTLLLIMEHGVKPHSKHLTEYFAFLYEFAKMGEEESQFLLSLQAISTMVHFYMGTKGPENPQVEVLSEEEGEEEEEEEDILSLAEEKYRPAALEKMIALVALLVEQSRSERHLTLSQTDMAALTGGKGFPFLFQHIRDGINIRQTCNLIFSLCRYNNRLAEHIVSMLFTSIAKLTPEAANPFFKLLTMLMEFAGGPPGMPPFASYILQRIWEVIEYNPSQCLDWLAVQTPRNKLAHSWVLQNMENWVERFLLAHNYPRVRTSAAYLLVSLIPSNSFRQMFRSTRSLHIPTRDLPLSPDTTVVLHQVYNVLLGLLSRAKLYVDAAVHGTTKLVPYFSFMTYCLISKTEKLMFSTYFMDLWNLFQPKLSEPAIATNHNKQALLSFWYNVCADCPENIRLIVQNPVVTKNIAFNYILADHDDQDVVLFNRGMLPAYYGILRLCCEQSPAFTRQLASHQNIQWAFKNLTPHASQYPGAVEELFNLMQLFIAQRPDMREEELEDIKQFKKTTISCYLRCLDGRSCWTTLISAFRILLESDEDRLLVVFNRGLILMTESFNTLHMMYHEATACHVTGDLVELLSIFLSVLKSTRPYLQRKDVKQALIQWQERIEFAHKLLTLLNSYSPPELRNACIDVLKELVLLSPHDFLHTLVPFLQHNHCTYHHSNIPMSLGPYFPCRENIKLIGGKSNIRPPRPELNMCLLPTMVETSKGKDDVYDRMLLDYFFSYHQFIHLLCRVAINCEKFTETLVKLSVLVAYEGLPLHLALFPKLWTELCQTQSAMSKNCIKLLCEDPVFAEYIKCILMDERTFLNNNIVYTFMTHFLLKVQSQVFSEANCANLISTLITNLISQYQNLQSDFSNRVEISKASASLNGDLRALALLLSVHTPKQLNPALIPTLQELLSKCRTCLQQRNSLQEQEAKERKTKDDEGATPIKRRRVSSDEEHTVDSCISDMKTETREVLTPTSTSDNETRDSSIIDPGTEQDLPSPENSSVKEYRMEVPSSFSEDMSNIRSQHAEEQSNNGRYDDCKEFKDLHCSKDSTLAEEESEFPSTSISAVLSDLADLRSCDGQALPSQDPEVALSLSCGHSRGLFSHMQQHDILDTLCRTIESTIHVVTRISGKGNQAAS

CC(c1ccccc1)N(C)C(=O)CCl (stereo not given)
inactive: USP34 -0.323 | USP36 -0.306 | USP38 -0.0902 | USP39 -0.413 | USP4 -0.289
